Experimental data reported in PubChem BioAssay AID1159580 (chemical genetic matrix, 2015).
About 2,000 (36%) of roughly 5,500 compounds were called active. Inconclusive results (about 18%) are left out. Rule as the data show it: active = normalized growth mostly below about 0.91 (no sharp cut-off); inconclusive = no clear call, values can overlap the other calls; inactive = mostly above about 0.92. This is one part of the list.

Assay: chemical genetic growth profiling, strain panel (AID 1159580);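 also: tested at 20 µM; growth read once vehicle control cultures reached saturation at 30 °C; 1 = growth at the plate median or of vehicle wells; lower values mean less growth of the strain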
Settings: growth OD
[1] = S. cerevisiae deletion strains, locus YAL040C, strain CLN3, stronger effect = lower value
[2] = S. cerevisiae deletion strains, locus YCL061C, strain MRC1 (second series), stronger effect = lower value
[3] = S. cerevisiae deletion strains, locus YDR150W, strain NUM1, stronger effect = lower value
[4] = S. cerevisiae deletion strains, locus YDR363W, strain ESC2, stronger effect = lower value
[5] = S. cerevisiae deletion strains, locus YER002W, strain NOP16, stronger effect = lower value
[6] = S. cerevisiae deletion strains, locus YMR263W, strain SAP30, stronger effect = lower value
[7] = S. cerevisiae deletion strains, locus YMR307W, strain GAS1, stronger effect = lower value
[8] = S. cerevisiae deletion strains, locus YNL175C, strain NOP13, stronger effect = lower value
[9] = S. cerevisiae deletion strains, locus YNL197C, strain WHI3, stronger effect = lower value
[10] = S. cerevisiae deletion strains, locus YNL224C, strain SQS1, stronger effect = lower value
[11] = S. cerevisiae deletion strains, locus YOR083W, strain WHI5 (second series), stronger effect = lower value
[12] = S. cerevisiae deletion strains, locus YPL055C, strain LGE1, stronger effect = lower value
[13] = S. cerevisiae deletion strains, locus YAL013W, strain DEP1, stronger effect = lower value
[14] = S. cerevisiae deletion strains, locus YJR075W, strain HOC1, stronger effect = lower value
[15] = S. cerevisiae deletion strains, locus YNL153C, strain GIM3, stronger effect = lower value
[16] = S. cerevisiae deletion strains, locus YNL322C, strain KRE1, stronger effect = lower value
[17] = S. cerevisiae deletion strains, locus YPL241C, strain CIN2, stronger effect = lower value

Measured: normalized growth

CNC(=O)c1cc2c(cn1)[nH]c1ccccc12
inactive: [1] 1.01 | [2] 1.01 | [3] 1 | [4] 1.01 | [5] 0.995 | S. cerevisiae deletion strains, locus YGR229C, strain SMI1, stronger effect = lower value 1.05 | [6] 1 | [7] 0.997 | S. cerevisiae deletion strains, locus YNL128W, strain TEP1, stronger effect = lower value 0.97 | [8] 0.986 | [9] 0.983 | [10] 0.989 | [11] 0.993 | [12] 1.02

C=CC1CN2CCC1CC2C(OC(C)=O)c1ccnc2ccc(OC)cc12 (configuration not stated)
inactive: [13] 1.01 | S. cerevisiae deletion strains, locus YBR229C, strain ROT2, stronger effect = lower value 0.993 | S. cerevisiae deletion strains, locus YDL101C, strain DUN1, stronger effect = lower value 1 | [3] 1.02 | S. cerevisiae deletion strains, locus YEL061C, strain CIN8, stronger effect = lower value 0.957 | S. cerevisiae deletion strains, locus YGR078C, strain PAC10, stronger effect = lower value 1 | S. cerevisiae deletion strains, locus YHR030C, strain SLT2, stronger effect = lower value 1.06 | S. cerevisiae deletion strains, locus YHR087W, strain rtc3, stronger effect = lower value 0.95 | S. cerevisiae deletion strains, locus YJL187C, strain SWE1, stronger effect = lower value 1.01 | S. cerevisiae deletion strains, locus YJR043C, strain POL32, stronger effect = lower value 1 | [14] 0.997 | S. cerevisiae deletion strains, locus YKL190W, strain CNB1, stronger effect = lower value 0.982 | S. cerevisiae deletion strains, locus YLR039C, strain RIC1, stronger effect = lower value 1.06 | S. cerevisiae deletion strains, locus YLR058C, strain SHM2 (second series), stronger effect = lower value 1 | S. cerevisiae deletion strains, locus YLR085C, strain ARP6, stronger effect = lower value 0.975 | S. cerevisiae deletion strains, locus YLR262C, strain YPT6, stronger effect = lower value 1.06 | S. cerevisiae deletion strains, locus YML094W, strain GIM5, stronger effect = lower value 0.997 | S. cerevisiae deletion strains, locus YMR219W, strain ESC1, stronger effect = lower value 1 | [6] 0.984 | [7] 0.916 | [15] 1.02 | S. cerevisiae deletion strains, locus YNL298W, strain CLA4 (second series), stronger effect = lower value 0.967 | [16] 1 | S. cerevisiae deletion strains, locus YNR030W, strain Alg12, stronger effect = lower value 0.998 | [12] 0.999 | [17] 1 | S. cerevisiae deletion strains, locus YPR135W, strain CTF4, stronger effect = lower value 1 | S. cerevisiae strains, strain wild type, stronger effect = lower value 0.974

CNCCC(Oc1ccccc1OC)c1ccccc1 (configuration not stated)
inactive: [13] 0.996 | [1] 1.01 | [2] 1 | [3] 1.01 | [4] 1 | [5] 1 | [14] 1.01 | [15] 1.03 | [8] 1 | [9] 1.01 | [10] 1.01 | [16] 1 | [11] 1.03 | [12] 1.02 | [17] 0.996
